Experimental findings from PubChem BioAssay (Tox21) are described below.

Inconclusive results are not listed. More than one record can exist for a structure, and the calls need not agree. The source made the active and inactive calls. Unless noted, the call rests on the fitted dose curve; in most records, active means well fitted curve in the direction sought with a large enough effect in the repeat runs; inconclusive means weak or mixed curves; inactive means no such curve, though single readings can be large; an effect the other way counts as inactive or inconclusive.

The nature of test [1]: qHTS assay to identify small molecule agonists of the vitamin D receptor (VDR) signaling pathway - cell viability counter screen (AID 743224). Further: nearly all actives have a fitted effect of over 50% in size. Further: potency means the concentration at half of the fitted maximal effect. A digest of the protocol:
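VDR-bla cells were preincubated 4 h at 37C/5% CO2, then exposed to compounds for 16 h. After the 2 h room-temperature bla FRET read, CellTiter-Glo was added to the same wells and luminescence read after 30 min.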

Test [2] in a line: qHTS assay to identify small molecule antagonists of the vitamin D receptor (VDR) signaling pathway - cell viability counter screen (AID 743225). Further: nearly all actives have a fitted effect of over 50% in size. In short, it runs like this: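 Cells (VDR-UAS-bla HEK 293T) are plated, rested 4 h at 37C, dosed with compound and 3 nM final 1-alpha,25-dihydroxy vitamin D3, and incubated 16 h. Viability is taken from CellTiter-Glo luminescence in the reporter wells.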

Test [3] can be described thus: qHTS assay to identify small molecule agonists of the NFkB signaling pathway (AID 1159509; active means well fitted curve in the direction sought with a large enough effect in the signal ratio in the repeat runs, not every such curve was filed as active; the % refers to the signal ratio; further: series mostly up to about 61 µM). A digest of the protocol: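 NFkB-bla ME-180 cells carry a beta-lactamase reporter under an NF-kB response element. They were plated overnight, then exposed to compounds for 5 h at 37 C. Read-out is LiveBLAzer FRET after 1.5 hr at room temperature (405 nm excitation; 460/530 nm emission).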
Background: qHTS replaces the single test concentration by a dilution series.

Test [4] is described as follows: qHTS assay to identify small molecule agonists of the NFkB signaling pathway - cell viability counter screen (AID 1159515; calls by dose curve; further: series mostly up to about 61 µM; nearly all actives have a fitted effect of over 55% in size). In short, it runs like this: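 NFkB-bla ME-180 cells, 2,000/well, were plated overnight at 37 C, 5% CO2, then exposed to compounds in DMSO for 5 hr. After the bla FRET read, CellTiter-Glo was added to the same wells; luminescence was read after 30 min at room temperature.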

The nature of test [5]: qHTS assay to identify small molecule agonists of the endoplasmic reticulum stress response signaling pathway (AID 1159516; active means well fitted activation curve with a large enough effect in the signal ratio in the repeat runs, not every such curve was filed as active; the % refers to the signal ratio). A digest of the protocol: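 CellSensor ESRE-bla HeLa cells, carrying a beta-lactamase reporter driven by the ER stress response element, were plated overnight and exposed to compounds for 5 hr at 37 C. Reporter activity was read as FRET substrate fluorescence after 2 hr at room temperature.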

A short description of test [6]: qHTS assay to identify small molecule agonists of the endoplasmic reticulum stress response signaling pathway - cell viability counter screen (AID 1159517; calls by dose curve; further: nearly all actives have a fitted effect of over 50% in size; further: potency means the concentration at half of the fitted maximal effect). In short, it runs like this: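 HeLa cells carrying an ESRE-driven beta-lactamase reporter receive compound for 5 hr at 37 C. Cell viability is then gauged with CellTiter-Glo by luminescence, 30 min at room temperature.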

Test [7] in a line: qHTS assay to identify small molecule antagonists of the retinoid-related orphan receptor gamma (ROR-gamma) signaling pathway - cell viability counter screen (AID 1159520). Further: nearly all actives have a fitted effect of over 50% in size. A digest of the protocol:
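Cytotoxicity was read from cellular ATP (CellTiter-Glo luminescence) after 16 hr at 37 C with 1 uM doxycycline induction. The inducer was added 2 hr after compound transfer to Tet-on ROR gamma CHO cells.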

For test [8], the target named is Nuclear receptor ROR-gamma (Homo sapiens) (UniProt P51449). Briefly: qHTS assay to identify small molecule antagonists of the retinoid-related orphan receptor gamma (ROR-gamma) signaling pathway (AID 1159521; further: nearly all actives have a fitted effect of over 50% in size; further: potency means the concentration at half of the fitted maximal effect). A digest of the protocol:
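RORγ antagonism is scored from reduced reporter luminescence in Tet-on CHO cells. Induction used 1 uM final doxycycline hyclate for 16 h at 37 C, following a 2 h compound exposure.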

A short description of test [9]: qHTS assay to identify small molecule agonists of the AP-1 signaling pathway - cell viability counter screen (AID 1159525; calls by dose curve; further: nearly all actives have a fitted effect of over 55% in size). A digest of the protocol: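 Luminescent ATP readout (Cell Titer Glo, 30 min RT), normalised to DMSO and tetra n-octyl ammonium bromide controls. Cells were ME-180 AP-1-bla in 0.5% dialyzed FBS Opti-MEM, with a 5 h, 37 °C compound exposure.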

Test [10] in a line: qHTS assay to identify small molecule agonists of the AP-1 signaling pathway (AID 1159526; calls by dose curve).

In the case of `COc1ccc(C=O)cc1O`, the Potency entry in [1], in test [2], in test [6], in test [7], in test [8] and in [9] was “inactive” throughout. In addition, the result in test [3], in test [4], in test [5] and in test [10] was inactive.

For the molecule `CCC(C)(C#N)N=NC(C)(C#N)CC` (stereo not given), the Potency entry in test [1], in test [2], in [6], in test [7], in test [8] and in test [9] was “inactive” in each case. Moreover, the molecule was classed as inactive in test [3], in test [4], in test [5] and in [10].

Take `COc1ccc(CN2CCNCC2)c(OC)c1OC`: the Potency result in [1], in test [2], in test [6], in [7], in test [8] and in test [9] was “inactive” each time. Moreover, the result in test [3], in test [4], in test [5] and in [10] was inactive.

For `CC[C@@H](CO)NC(=O)[C@@H]1C=C2c3cccc4c3c(cn4C)C[C@H]2N(C)C1`, the Potency result in test [1], in test [2], in test [6], in [7], in [8] and in [9] was “inactive” in each case. The molecule was classed as inactive in [3], in test [4], in test [5] and in [10].

For the molecule `CCC1(c2cccc(O)c2)CCCCN(C)C1` (stereo not given), the Potency entry in test [1], in test [2], in [6], in test [7], in [8] and in test [9] was “inactive” in each case. For the same molecule, the molecule was called inactive in test [3], in test [4], in test [5] and in [10].

For `O=C(Cl)CCl`, the Potency result in test [1], in [2], in [6], in test [7], in test [8] and in test [9] was “inactive” each time. The result in test [3], in test [4], in [5] and in [10] was inactive.

For `C[C@H]1CCCC(=O)CCC/C=C/c2cc(O)cc(O)c2C(=O)O1`, the Potency was 42.1 µM (active) and inactive in [1]; 47.2 µM (active) and inactive in test [6]; 20.9 µM (active) and inactive in test [8]. Also, the Potency result in [2], in test [7] and in test [9] was “inactive” throughout. In addition, the molecule was classed as inactive in test [3], in [4], in test [5] and in test [10].

Regarding `O=C(Cl)/C=C/C(=O)Cl`, the Potency entry in test [1], in test [2], in [6], in test [7], in test [8] and in test [9] was “inactive” throughout. Moreover, the molecule was classed as inactive in test [3], in [4], in test [5] and in test [10].

As to `CCCN1CCC[C@@H]2Cc3nc(N)ncc3C[C@H]21`, the Potency result in [1], in test [2], in [6], in test [7], in test [8] and in test [9] was “inactive” in each case. The outcome in test [3], in [4], in test [5] and in [10] was inactive.

As to `CC(C)C(C)(N)C#N` (stereo not given), the Potency entry in [1], in [2], in [6], in test [7], in test [8] and in test [9] was “inactive” each time. Besides, the molecule was classed as inactive in test [3], in test [4], in test [5] and in test [10].

For the molecule `CCOC(=O)Nc1cccc(OC(=O)Nc2ccccc2)c1`, the Potency result in test [1], in [2], in test [6], in [7], in [8] and in [9] was “inactive” in each case. The call in test [3], in [4], in test [5] and in test [10] was inactive.

On to `Cc1ccc(Cl)c(O)c1`, for which the Potency result in [1], in test [2], in test [6], in [7], in test [8] and in [9] was “inactive” each time. In addition, the call in test [3], in test [4], in [5] and in [10] was inactive.

For the molecule `CN(CCO)CCO`, the Potency entry in [1], in test [2], in test [6], in test [7], in [8] and in test [9] was “inactive” each time. In addition, the result in test [3], in test [4], in test [5] and in [10] was inactive.

As to `CCNc1nc(Cl)nc(NC(C)(C)C)n1`, the Potency entry in test [1], in test [2], in test [6], in test [7], in test [8] and in [9] was “inactive” each time. For the same molecule, the molecule was classed as inactive in [3], in test [4], in test [5] and in test [10].

`CC(Cc1ccccc1)NCCCCl` (stereo not given): the Potency result in [1], in test [2], in [6], in [7], in test [8] and in test [9] was “inactive” each time. The call in test [3], in [4], in test [5] and in test [10] was inactive.

For the molecule `CCOP(=S)(OCC)Oc1ccc(Cl)cc1Cl`, the Potency result in test [1], in [2], in test [6], in test [7], in test [8] and in [9] was “inactive” throughout. The molecule was classed as inactive in test [3], in [4], in [5] and in [10].

Consider `C=CCc1cc(OC)c2c(c1)OCO2`, for which the Potency entry in test [1], in test [2], in [6], in [7], in [8] and in test [9] was “inactive” each time. The call in [3], in test [4], in [5] and in [10] was inactive.

Consider `[P]#[In]`, for which the Potency result in test [1], in test [2], in test [6], in [7], in test [8] and in [9] was “inactive” throughout. Also, the molecule was called inactive in test [3], in test [4], in test [5] and in test [10].

With `CC(C)[C@]12CC(=O)[C@H](C)[C@H]1C2`, the Potency entry in [1], in test [2], in test [6], in test [7], in test [8] and in test [9] was “inactive” in each case. Further, the molecule was classed as inactive in test [3], in test [4], in [5] and in [10].

Take `CC(C)[N+](C)(CCC(C(N)=O)(c1ccccc1)c1ccccc1)C(C)C`: the Potency entry in test [1], in [2], in test [6], in test [7], in [8] and in test [9] was “inactive” each time. For the same molecule, the molecule was classed as inactive in [3], in [4], in test [5] and in test [10].

`CC(C)N(Cc1ccccc1)C(=O)C(C)(C)C`: the Potency result in [1], in test [2], in test [6], in test [7], in [8] and in [9] was “inactive” each time. Besides, the call in [3], in test [4], in test [5] and in [10] was inactive.

Regarding `Cc1cc(OC(=O)N(C)C)nn1C(=O)N(C)C`, the Potency result in [1], in test [2], in [6], in test [7], in [8] and in [9] was “inactive” each time. Also, the call in test [3], in test [4], in test [5] and in test [10] was inactive.

On to `O=C(O)C(Br)(Br)Br`, for which the Potency result in test [1], in test [2], in test [6], in test [7], in test [8] and in [9] was “inactive” each time. Besides, the molecule was classed as inactive in test [3], in test [4], in test [5] and in [10].

As for `CS(=O)(=O)Cl`, the Potency entry in [1], in [2], in test [6], in test [7], in [8] and in test [9] was “inactive” in each case. Also, the result in [3], in [4], in [5] and in [10] was inactive.

Turning to `BrCCc1ccccc1`, the Potency entry in test [1], in test [2], in test [6], in test [7], in test [8] and in [9] was “inactive” throughout. Besides, the result in test [3], in [4], in [5] and in test [10] was inactive.
